From the supplement of paper PMC10338343
± gives the standard deviation.

What follows are sequences tested on MILI (PIWIL2) piRISC loaded with piRNA #1 (26 nt) (assay: pre-steady-state target cleavage rate (min^-1); guide: piRNA #1 5'p-UGAGGUAGUAGGUUGUAUAGUAUCCA; MIWI and MILI are mouse PIWI proteins and EfPiwi is from a freshwater sponge; tags in brackets are library labels; higher = faster piRNA-guided slicing of the target). Settings: auxiliary factor: 500 nM mouse GTSF1.
Procedure, shortened: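 In Cleave-'n-Seq, a transcribed, DNA-blocked target RNA library (0.1 nM) was combined with 1 nM active affinity-purified piRISC bearing one synthetic guide, with or without 500 nM GTSF1 partner protein. Reactions ran in HEPES–potassium acetate buffer at 33 °C for 0–8 or 0–960 min. Uncleaved targets were sequenced and normalised to depth and to weakly complementary targets, three trials were pooled, and k3 was capped at 0.0001 min^-1. The pre-steady-state cleavage rate was obtained by fitting a burst-and-steady-state model.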

| Sequence | pre-steady-state target cleavage rate |
| --- | --- |
| GGAGAGGAUACUUUACAACCUACUACCUCA | 0.172 ± 0.011 |
| GGAGACCUAUGUAAACAACCUACUACCACA | 0.00967 ± 0.0036 |
| GGAGACGAUACUUUACUACCUACUACCUCA | 0.179 ± 0.012 |
| GGAGACCAUACAAUACAACCAACUACCUCA | 0.00736 ± 0.0032 |
| GGAGACCUAUGAUAACAACCUACUACCUCA [g2:g16:cont:t1A] | 0.00406 ± 0.003 |
| GGAGACCUAAGUAUACAACCUACUUCCUCA | 0.0285 ± 0.0069 |
| GGAGACGAUAGUAUACAAGCUACUACCUCA | 0.176 ± 0.016 |
| GGAGACCUAUGUAUAGAAGCUACUACCUCA | 0.0984 ± 0.013 |
| GGAGACCAUACUAAAGAACCUACUACCUCA | 0.11 ± 0.012 |
| GGAGACCUAACUAUACAACCGUACUACCUCA | 0.00506 ± 0.005 |
| GGAGACCUAUGAAUACAACCUACUACGUCA | 0.00355 ± 0.0021 |
| GGAGACCUAUGAUUACAACCUACUAUCCUCA | 0.00664 ± 0.0027 |
| GGAGACCUAUGUUUACAACCUACUACGUCA | 0.00415 ± 0.0018 |
| GGAGACCUAUGUAUACAACCGACUACCUCA | 0.00448 ± 0.0021 |
| GGAGACGAUACUAUACAACCUACAUGCUCA | 0.0563 ± 0.016 |
| GGAGACCUAUCUAUACAACGUACUACCUCA | 0.0127 ± 0.0028 |
